In all, about 39,000 compounds went through this assay and about 500 (1.3%) were called active. This excerpt belongs to a sample that is enriched for actives.

The experiment deals with S. aureus RN4220. Put plainly: growth inhibition call (relative growth <= 0.2). As to conditions: 50 µM.
`Cc1noc(C)c1NC(=O)Nc1ccc2c(c1)C(=O)N([C@@H](C)CO)C[C@H](C)[C@@H](CN(C)C(=O)Nc1ccc(C(F)(F)F)cc1)O2`: the growth inhibition call was “inactive”.

For the compound `C[C@@H]1CN([C@@H](C)CO)C(=O)Cc2cc(NC(=O)Cc3cn(C)c4ccccc34)ccc2O[C@H]1CN(C)Cc1ccc(Oc2ccccc2)cc1`, the growth inhibition call was “inactive”.

Turning to `C[C@@H]1CN([C@@H](C)CO)C(=O)c2cc(NC(=O)Nc3ccc(C(F)(F)F)cc3)ccc2O[C@@H]1CN(C)C(=O)Nc1ccc2c(c1)OCO2`, the growth inhibition call is “inactive”.

Consider `COc1cccc(NC(=O)N2C[C@H](O)COC[C@@H]3O[C@H](CC(=O)NCCCN4CCOCC4)CC[C@H]32)c1`, for which the growth inhibition call is “inactive”.

Regarding `CCOc1cc(OCC)cc(C(=O)N[C@@H](Cc2ccc(-n3cc(CCC(=O)NO)nn3)cc2)C(=O)OC)c1`, the growth inhibition call is “inactive”.

Turning to `O=C(C[C@H]1CC[C@@H]2[C@H](COC[C@@H](O)CN2C(=O)Nc2ccc(C(F)(F)F)cc2)O1)NCc1ccncn1`, the growth inhibition call was “inactive”.

For the compound `CC(C)(O)CC(=O)NCCn1ccc2ncnc(Nc3ccc(Oc4cccc(C(F)(F)F)c4)c(Cl)c3)c21`, the growth inhibition call was “active”.

As for `C[C@@H]1CN([C@@H](C)CO)C(=O)CCCn2nncc2CO[C@H]1CN(C)C(=O)Nc1ccc(C(F)(F)F)cc1`, the growth inhibition call was “inactive”.

In the case of `NC[C@H]1O[C@H](O[C@H]2[C@H](O)[C@@H](O[C@H]3O[C@H](CO)[C@@H](O)[C@H](N)[C@H]3O)[C@H](N)C[C@@H]2N)[C@H](N)[C@@H](O)[C@@H]1O`, the growth inhibition call is “inactive”.

For the compound `CON=C(C(=O)NC1C(=O)N2C(C(=O)O)=C(CSC(=O)c3ccco3)CSC12)c1csc(N)n1.Cl` (stereo not given), the growth inhibition call is “active”.

As to `CC(C)NC(=O)N(C)C[C@H]1Oc2ccc(NC(=O)NC3CCCCC3)cc2C(=O)N([C@H](C)CO)C[C@@H]1C`, the growth inhibition call is “inactive”.

Take `C[C@@H]1CCCCO[C@@H](CN(C)C(=O)Nc2ccc(C(F)(F)F)cc2)[C@H](C)CN([C@@H](C)CO)C(=O)c2cc(NC(=O)c3ccncc3)ccc2O1`: the growth inhibition call is “inactive”.

`O=C(C[C@@H]1CC[C@H]2[C@@H](COC[C@@H](O)CN2C(=O)Nc2ccc(Cl)cc2)O1)NC1Cc2ccccc2C1`: the growth inhibition call is “inactive”.

For the compound `C[C@@H]1CN([C@H](C)CO)C(=O)c2cccc(NC(=O)NC3CCCCC3)c2O[C@H]1CN(C)C(=O)Nc1ccc(C(F)(F)F)cc1`, the growth inhibition call was “inactive”.

Regarding `C[C@@H]1CN([C@H](C)CO)C(=O)c2cc(NC(=O)Nc3ccc(F)cc3)ccc2O[C@@H](C)CCCCO[C@H]1CN(C)Cc1ccccc1`, the growth inhibition call is “inactive”.

For the compound `C[C@H]1CN([C@@H](C)CO)C(=O)CCCn2nncc2CO[C@H]1CN(C)C(=O)Nc1ccc(C(F)(F)F)cc1`, the growth inhibition call was “active”.

For `C[C@H]1CN([C@@H](C)CO)C(=O)CCCn2nncc2CO[C@@H]1CN(C)C(=O)Nc1ccc(C(F)(F)F)cc1`, the growth inhibition call is “active”.

For `C[C@@H]1CN([C@@H](C)CO)C(=O)c2cc(/C=C/c3ccccc3)cnc2O[C@@H]1CN(C)C(=O)C1CCOCC1`, the growth inhibition call was “inactive”.

On to `O=C(NCc1ccc(Oc2ccccc2)cc1)c1nc(-c2cc(Br)c(O)c(Br)c2)no1`, for which the growth inhibition call was “active”.

Regarding `CC1CN(c2c(F)c(F)c3c(=O)c(C(=O)O)cn(C4CC4)c3c2F)CC(C)N1` (stereo not given), the growth inhibition call is “active”.

Regarding `Cn1cnc(S(=O)(=O)N2C[C@H](O)COC[C@@H]3O[C@H](CC(=O)NC4CCCC4)CC[C@H]32)c1`, the growth inhibition call was “inactive”.

`Cc1cc2nc(C(=O)N[C@H]3CCN(C)C3)cc(-c3ccccc3Cl)c2c(C)c1-c1ccc(CO)cc1`: the growth inhibition call is “active”.

In the case of `C[C@H]1CN([C@@H](C)CO)C(=O)Cc2cc(NS(=O)(=O)c3cn(C)cn3)ccc2O[C@@H]1CN(C)C(=O)Nc1ccc2c(c1)OCO2`, the growth inhibition call was “inactive”.

For `C[C@H]1CN([C@@H](C)CO)C(=O)CCCn2cc(nn2)CO[C@H]1CN(C)S(=O)(=O)c1ccc(C#N)cc1`, the growth inhibition call is “inactive”.

For `Nc1cc(=O)[nH]c(=O)n1-c1ccc(Cl)cc1`, the growth inhibition call is “inactive”.

As for `Cc1cccc2c1OCC[C@@H](N)C2=O`, the growth inhibition call was “inactive”.

`COc1ccc(S(=O)(=O)Nc2ccc3c(c2)C(=O)N([C@@H](C)CO)C[C@@H](C)[C@H](CN(C)C(=O)Nc2ccc4c(c2)OCO4)OCCCC[C@@H](C)O3)cc1`: the growth inhibition call is “inactive”.

In the case of `O=C(C[C@H]1C=C[C@H](NS(=O)(=O)c2ccc(F)cc2)[C@@H](CO)O1)N1CCC(Cc2ccccc2)CC1`, the growth inhibition call was “inactive”.

With `NC(=O)N1C(=O)[C@H]2[C@H](C1=O)[C@H]1C=C(c3ccc(CO)cc3)[C@@H]2[C@@H](C2CC2)N1Cc1cc2c(cc1Br)OCO2`, the growth inhibition call was “inactive”.

Regarding `Cc1ccc(S(=O)(=O)N(C)C[C@H]2OCCCC[C@@H](C)Oc3ccc(NC(=O)c4ccccc4)cc3C(=O)N([C@@H](C)CO)C[C@@H]2C)cc1`, the growth inhibition call is “inactive”.

As for `C[C@@]12CCC[C@](C)(C(=O)O[C@@H]3O[C@H](CO)[C@@H](O)[C@H](O)[C@H]3O)[C@@H]1CC[C@]13C[C@H](CC[C@@H]12)[C@](O)(CO)C3`, the growth inhibition call was “inactive”.

As to `COCC(=O)N1C[C@]2(C1)CN([C@@H](CO)c1[nH]c3cc(ccc3c12)OC)S(=O)(=O)C`, the growth inhibition call was “inactive”.

For the compound `COc1cc(OC)cc(-c2ccc([C@H]3CC(=O)C[C@@H](c4ccccc4)C34C(=O)c3ccccc3C4=O)cc2)c1`, the growth inhibition call was “active”.

On to `C[C@H](CO)N1C[C@H](C)[C@@H](CN(C)S(=O)(=O)c2cn(C)cn2)OCCCC[C@H](C)Oc2ccc(NS(=O)(=O)c3cn(C)cn3)cc2C1=O`, for which the growth inhibition call is “inactive”.

For the compound `CC1(C)S[C@H]2[C@@H](NC(=O)[C@@H](NC(=O)N3CCN(S(C)(=O)=O)C3=O)c3ccccc3)C(=O)N2[C@@H]1C(=O)O`, the growth inhibition call was “active”.

In the case of `CC(=O)Oc1cc(-c2coc3cc(OC(C)=O)c(OC(C)=O)c(OC(C)=O)c3c2=O)cc(OC(C)=O)c1OC(C)=O`, the growth inhibition call was “inactive”.

On to `C[C@H](CO)N1C[C@H](C)[C@H](CN(C)Cc2ccc(C(=O)O)cc2)OCCCC[C@H](C)Oc2ccc(NS(=O)(=O)c3ccc(F)cc3)cc2C1=O`, for which the growth inhibition call was “inactive”.

Turning to `COc1ccc(C[C@H](N)C(=O)N[C@H]2[C@@H](O)[C@H](n3cnc4c(N(C)C)ncnc43)O[C@@H]2CO)cc1`, the growth inhibition call was “active”.

Turning to `C[C@@H]1CN([C@H](C)CO)C(=O)Cc2cc(NC(=O)Nc3ccc4c(c3)OCO4)ccc2O[C@H]1CN(C)S(C)(=O)=O`, the growth inhibition call is “inactive”.

`Cc1ccc(C(=O)O)c(=O)n1C`: the growth inhibition call is “inactive”.

For `COc1ccc(CN(C)C[C@@H]2OCCCC[C@@H](C)Oc3ccc(NC(=O)Nc4ccc(C(F)(F)F)cc4)cc3C(=O)N([C@@H](C)CO)C[C@@H]2C)cc1`, the growth inhibition call was “inactive”.

In the case of `CC(C)NC(=O)N(C)C[C@H]1Oc2ccc(NS(=O)(=O)c3ccc(F)cc3)cc2CC(=O)N([C@H](C)CO)C[C@H]1C`, the growth inhibition call is “inactive”.

As to `CO[C@@H]1[C@@H](OC(=O)c2ccc(C)[nH]2)[C@@H](O)[C@@H](Oc2ccc3c(c2C)OC(=O)[C@H](NC(=O)c2[nH]cc(CC(=O)Nc4cc5ccc(O[C@@H]6OC(C)(C)[C@H](OC)[C@@H](OC(=O)c7ccc(C)[nH]7)[C@H]6O)c(C)c5oc4=O)c2C)C3)CC1(C)C`, the growth inhibition call was “inactive”.

With `C[C@H]1CN([C@@H](C)CO)S(=O)(=O)c2ccc(C#Cc3ccccc3)cc2O[C@@H]1CN(C)C(=O)CN(C)C`, the growth inhibition call was “inactive”.

As for `C[C@H](CO)N1C[C@H](C)[C@@H](CN(C)Cc2ccc(C(F)(F)F)cc2)OCCCC[C@H](C)Oc2ccc(NC(=O)c3ccccc3)cc2C1=O`, the growth inhibition call is “inactive”.

As for `Cc1cc(=O)c(C(=O)N[C@@H](C(=O)N[C@@H]2C(=O)N3C(C(=O)O)=C(CSc4nnnn4C)CS[C@H]23)c2ccc(O)cc2)c[nH]1`, the growth inhibition call is “active”.

`Cc1noc(C)c1S(=O)(=O)Nc1ccc2c(c1)CC(=O)N([C@@H](C)CO)C[C@H](C)[C@H](CN(C)S(=O)(=O)c1ccccc1)O2`: the growth inhibition call was “inactive”.

With `C[C@@H]1CN([C@H](C)CO)S(=O)(=O)c2ccc(-c3ccncc3)cc2O[C@H]1CN(C)C(=O)c1ccc2c(c1)OCO2`, the growth inhibition call is “inactive”.

Take `C[C@@H]1CN([C@H](C)CO)C(=O)CCCn2cc(nn2)CO[C@H]1CN(C)C(=O)Nc1ccc(C(F)(F)F)cc1`: the growth inhibition call is “active”.

For `C[C@@H]1CCCCO[C@@H](CN(C)Cc2ccc(C(=O)Nc3ccccc3N)cc2)[C@@H](C)CN([C@H](C)CO)C(=O)c2cc(NS(=O)(=O)c3ccc(F)cc3)ccc2O1`, the growth inhibition call is “inactive”.

In the case of `COCC#Cc1cnc2c(c1)C(=O)N([C@H](C)CO)C[C@@H](C)[C@H](CN(C)C(=O)Nc1ccc(OC)cc1)O2`, the growth inhibition call is “inactive”.

Regarding `COc1ccc(NC(=O)Nc2cccc3c2O[C@H](CN(C)S(C)(=O)=O)[C@H](C)CN([C@@H](C)CO)C3=O)cc1`, the growth inhibition call is “inactive”.

As for `C[C@@H]1CN([C@@H](C)CO)C(=O)c2cccc(NC(=O)C3CCOCC3)c2O[C@@H]1CN(C)Cc1ccncc1`, the growth inhibition call is “inactive”.

With `O=C(O)[C@H](O)c1ccccc1`, the growth inhibition call is “inactive”.

Regarding `C[C@@H]1CN([C@@H](C)CO)C(=O)c2c(c3ccccc3n2C)-c2ccccc2CO[C@@H]1CN(C)Cc1cccc(C(F)(F)F)c1`, the growth inhibition call was “inactive”.

On to `C[C@@H]1CN([C@H](C)CO)C(=O)c2cc(-c3ccncc3)cnc2O[C@H]1CN(C)S(=O)(=O)c1ccccc1`, for which the growth inhibition call is “inactive”.

For the compound `O=C(C[C@H]1CC[C@H]2[C@@H](COC[C@H](O)CN2C(=O)Nc2ccc(Cl)c(Cl)c2)O1)NCc1ccncc1`, the growth inhibition call is “inactive”.

Take `O=C1CCCNc2ccc(Cl)cc21`: the growth inhibition call is “inactive”.

For `CCOc1nc2cccc(C(=O)OC(C)OC(=O)OC3CCCCC3)c2n1Cc1ccc(-c2ccccc2-c2nnn[nH]2)cc1` (stereo not given), the growth inhibition call is “inactive”.

In the case of `COc1ccc(NC(=O)Nc2ccc3c(c2)C(=O)N([C@@H](C)CO)C[C@H](C)[C@H](CN(C)C(=O)c2ccccc2)OCCCC[C@@H](C)O3)cc1`, the growth inhibition call was “inactive”.
